# From PubChem BioAssay
# Rows were chosen to be rich in hits. Some 3.8% of all compounds tested hit in one or more screens of this group.
# MBNL1 CUG block: inhibitors of human MBNL1 binding to CUG repeat RNA; TR-FRET MBNL1-His/biotin-(CUG)12 binding, 665/545 ratio; Potency, µM (top dose mostly 57.5 µM), without a hit: at the top dose activity change, negative = inhibition, most hits filed as inhibitors; 280,000 tested, 0.036% active; AID 2675; active = well fitted inhibition curve with a large enough effect in the signal ratio, with a control signal flat, not every such curve was filed as active; inconclusive = small, poorly fitted or top-dose-only effect, or effect the other way, or a change in a side signal; inactive = no such curve, though single readings can be large or run the other way; the % refers to the signal ratio; note: potency is the fitted concentration of half-maximal effect; % is set by controls: 0 for no effect and ±100 for the full control effect
#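 TR-FRET between His-tagged MBNL1 and biotin-(CUG)12 RNA, detected with Tb anti-His antibody (0.055 ng/ul) and streptavidin-XL665 (5 nM), 60 min at room temperature. Compounds titrated 92 nM to 58 uM; 665/545 nm ratio normalized to buffer and complex controls.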
# VDR inhibitor: blocks the human vitamin D receptor. P11473. VDR-SRC2-3 peptide fluorescence polarization, 2 h. Potency, µM, for inactives: max response, negative = inhibition, hits mostly inhibitors. 400,000 tested, 0.93% active. AID 504847; note: potency is the fitted concentration of half-maximal effect; % is set by controls: 0 for no effect and ±100 for the full control effect
#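 Fluorescence polarization assay of small-molecule disruption of VDR binding to coregulator peptide SRC2-3. Compounds and controls pin-transferred, then read after 2 h incubation at ambient room temperature.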
# KCNH2 3.1 block: KCNH2 3.1 (human) potassium channel inhibition; U2OS KCNH2 3.1, thallium flux FluxOr; stronger effect = lower value; activity change, % (tested at about 1.8 µM); 340,000 tested, 0.95% active;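 active = maximum activity change below -70%; inconclusive = maximum activity change from -70% to -50%; inactive = maximum activity change above -50%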;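 note: thallium influx rate constant from kinetic fluorescence after stimulation buffer; % is set by controls: 0 for no effect and ±100 for the full control effect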
#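 Thallium flux via FluxOr fluorescence (Red40 quencher, 45 min loading) in U2OS cells virally expressing the KCNH2 3.1 isoform (1.77 x 10^8 /mL virus, overnight at 37 C). Rate constants from 2-min kinetic reads post-stimulation, normalised to positive and negative controls.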
# CBFb-RUNX1 inh: inhibitors of human CBF-beta and RUNX1 interaction. AlphaScreen CBFb-His/RUNX1-biotin binding, biochemical. 230,000 tested, under 10 active. Potency, µM (doses to about 59.8 µM), for inactives: top-dose activity, negative = inhibition, hits mostly inhibitors. AID 1477. Q01196+Q13951; note: % of control where 0% means no effect
#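 Compounds were screened at multiple concentrations against a preformed CBF-beta(His)/RUNX1(biotin) complex (30 nM of each) for 15 min at room temperature, followed by 90 min with nickel and streptavidin beads and AlphaScreen reading.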
# PLK1 PBD block: inhibitors of human PLK1 polo-box domain binding. Plk1 PBD binding of FITC phosphopeptide, fluorescence polarization. AID 720504. 360,000 tested, 2.8% active. Potency, µM, inactives show max response, negative = inhibition, actives largely listed as inhibitors; note: potency is the fitted concentration of half-maximal effect; series mostly up to about 57 µM; % is set by controls: 0 for no effect and ±100 for the full control effect; nearly all actives have a fitted effect of over 65% in size
# KCNH2 WT inh: inhibitors of human wildtype KCNH2 potassium channel; Q12809; U2OS, BacMam KCNH2, thallium flux FluxOr; stronger effect = lower value; activity change, % at 1.84 µM; 340,000 tested, 0.37% active;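 active = maximum activity change below -70%; inconclusive = maximum activity change between -70% and -50%; inactive = maximum activity change above -50%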; note: % is set by controls: 0 for no effect and ±100 for the full control effect
#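 U2OS cells were transduced with wild-type KCNH2 virus (2.03 x 10^8 / mL) for 4 h at room temperature, then cultured overnight at 37 C. Thallium flux was read with FluxOr dye. Rate constants were normalized to DMSO controls.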
# An asterisk follows results filed as active; ? = inconclusive; nt = not tested or not shown; [ ] = another dose, or the depositor's remark. Unless noted, calls come from the whole dose curve; as a rule, active = well fitted curve in the direction sought with a large enough effect; inconclusive = small, poorly fitted or top-dose-only effect, or another doubt; inactive = no such curve, though single readings can be large; an effect the other way counts as inactive or inconclusive.
SMILES,MBNL1 CUG block,VDR inhibitor,KCNH2 3.1 block,CBFb-RUNX1 inh,PLK1 PBD block,KCNH2 WT inh
COc1ccc(N(C)C(=O)C2CCCN2S(=O)(=O)c2cccc3nsnc23)c(OC)c1 (centres undefined),?,7%,-7,nt,-5%,-208*
CCOC(=O)C1(Cc2cccc(Cl)c2)CCCN(C(=O)c2ccoc2C)C1 (centres undefined),-5%,-11%,-1,nt,-23%,3
CN(C)c1ccc(C(=N)c2ccc(N(C)C)cc2)cc1,nt,nt,nt,20%[21.7 µM],nt,nt
COc1cc(C(N)=O)cc(Cl)c1OC,-16%,-9%,22,9%,-7%,nt
CC(C)CN(CCCNC(=O)Cn1ncc2c3ccccc3n(C)c2c1=O)CC(C)C,nt,11%,nt,nt,nt,nt
NS(=O)(=O)c1ccc(NC(=O)Cc2cccs2)cc1,-2%,9%,-4,nt,1%,-13
N#C/C(=C\c1coc2ccccc2c1=O)C(N)=S,?,?,3,2%,12µM*,12
O=C(NC1CCCCC1)c1cccc2c1C(=O)c1ccc(-c3ccc(OC(F)(F)F)cc3)cc1S2(=O)=O,nt,-12%,-129*,nt,-6%,-9
Cc1ccc(Sc2cc(C(=O)NCCCN(C)C)c3ccccc3n2)cc1,29%,-4%,-42,nt,-20%,18
O=C(CN1CCN(Cc2ccc(F)cc2)CC1)Nc1nc2ccccc2s1,3%,-6%,-74*,nt,-6%,-16
COc1ccc(S(=O)(=O)c2cn(Cc3ccccc3)c3cc(N4CCCC4)c(F)cc3c2=O)cc1,nt,19%,nt,nt,nt,nt
CCN(CC(=O)Nc1ccc(OC(F)F)cc1)C1CCCCC1,5%,-11%,-92*,4%,1%,-8
O=C1c2c([N+](=O)[O-])cc([N+](=O)[O-])cc2S(=O)N1Cc1ccccc1 (centres undefined),?,?,4,7%,38µM*,-1
O=C(NCCCc1nc2ccccc2n1Cc1ccccc1F)c1ccco1,nt,-2%,nt,nt,nt,nt
COc1ccccc1NS(=O)(=O)c1cc(NC(=O)C2CCC2)ccc1N1CCCCC1,-10%,?,0,0%,6µM*,-48
CCc1ccc(NC(=O)N2CCOc3ccc(Cl)cc32)cc1,nt,8%,nt,nt,nt,nt
N#CCc1ccc(Oc2ncccn2)cc1,-18%,?,-8,nt,17µM*,-6
O=C(CS(=O)c1ccc(C(F)(F)F)cc1[N+](=O)[O-])Oc1ccccc1 (centres undefined),?,0%,7,-1%,27µM*,-1
Cc1cc(OCC(=O)N(Cc2ccc(N(C)C)cc2)Cc2ccco2)cc(C)c1Cl,nt,6%,nt,nt,nt,nt
Cc1cccc(N2CCN(Cc3nnc(-c4ccc5c(c4)OCO5)o3)CC2)c1C,nt,-11%,nt,nt,nt,nt
N#CC1(NC(=O)COC(=O)c2nc(Cl)c(Cl)c(N)c2Cl)CCCCC1,nt,-15%,-23,nt,2%,10
COc1cc(-n2cnnn2)ccc1S(=O)(=O)N1CCOCC1,-7%,1%,-144*,0%,-8%,-106*
N#CC1(NC(=O)COC(=O)c2cc(O)c3ccccc3c2O)CCCCC1,nt,45µM*,13,nt,6.7µM*,-6
O=C(c1cccc(C(F)(F)F)c1)C1CCCN(Cc2cccn2-c2ncccn2)C1 (centres undefined),0%,6%,-9,0%,-7%,-72*
COc1ccc(S(=O)(=O)NCCc2sc(-c3cccnc3)nc2C)cc1,nt,11%,nt,nt,nt,nt
O=Cc1sc(=O)n(Cc2cccc(C(=O)O)c2)c1Cl,?,79µM*,-19,1%,30µM*,-3
Cc1[nH]n(-c2ccccc2)c(=O)c1-c1cccc(Cl)c1,-13%,7%,-8,1%,-2%,9
